Experimental findings from the supplement of paper PMC10849652 are described below.

The full data set covers some 8,800 targets. This sample favours those with a hit. About 0.5% of all pairs of compound and target were hits. A number with no mark means an inactive call.

What all share (assay): log2 fold change, soluble protein after heating vs DMSO (PISA); higher = thermal stabilisation; K562 lysate, 10 uM; active = over 0.2 and 3.5 SD of the protein, either way, in both replicates (recomputed)
Compound in test [1]: CN1CC[C@H](c2c(O)cc(O)c3c(=O)cc(-c4ccccc4Cl)oc23)[C@H](O)C1 [alvocidib]
Put shortly:
(§1)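 Log-two fold change in thermal stability relative to solvent controls is reported from duplicates. For each sample, crude K562 extract from dounce-homogenised pellets in PBS pH 7.4 with 1 mM MgCl2, at 1 mg/mL protein, was treated with 10 μM compound for 30 min. Aliquots heated for 3 min across 48°C-58°C were pooled, brought to 0.5% NP-40 at 4°C and cleared at 21,000xg for 90 min. The supernatant was quantified by TMTpro 16plex LC-MS/MS with channel sums equalised.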

Compound in test [2]: CN1CCc2c(c3ccccc3n2Cc2ccc(C(=O)NO)cc2)C1 [Tubastatin A]
Put shortly:
as §1

Compound in test [3]: CNC(=O)C1=CC=CC=C1NC2=NC(=NC=C2Cl)NC3=C(C=C(C=C3)N4CCOCC4)OC
Put shortly: as §1

Compound in test [4]: CNC(=O)c1ccc(Nc2ncc(C(F)(F)F)c(NCc3nccnc3N(C)S(C)(=O)=O)n2)cc1 [defactinib]
Put shortly:
as §1

Compound in test [5]: CNc1nc(-c2ccc3c(N)n[nH]c3c2)cc(N2C[C@@H](C(=O)NC3CCCCC3)CC[C@H]2C)n1
Put shortly:
as §1

Compound in test [6]: COC(=O)N[C@@H](C)CNc1nccc(-c2cn(C(C)C)nc2-c2cc(Cl)cc(NS(C)(=O)=O)c2F)n1 [encorafenib]
In outline: as §1

Compound in test [7]: COC(=O)[C@H](CCSC)NC(=O)C1=C(C=C(C=C1)NC[C@H](CS)N)C2=CC=CC=C2
Put shortly: as §1

Compound in test [8]: COc1cc2nc(-c3cc(F)ccc3O)nc(N[C@@H]3CNC[C@H]3C(C)(C)O)c2cc1OC
Put shortly: as §1

Compound in test [9]: CS(=O)(=O)CCNCc1ccc(-c2ccc3ncnc(Nc4ccc(OCc5cccc(F)c5)c(Cl)c4)c3c2)o1 [lapatinib]
Put shortly: as §1

Compound in test [10]: CS(=O)(=O)N1CCN(Cc2cc3nc(-c4cccc5[nH]ncc45)nc(N4CCOCC4)c3s2)CC1 [pictilisib]
In outline: as §1

Compound in test [11]: C[C@@H](Oc1cc(-c2cnn(C3CCNCC3)c2)cnc1N)c1c(Cl)ccc(F)c1Cl [crizotinib]
Put shortly: as §1

Compound in test [12]: C[C@H](C1=CC=C(C=C1)C(=O)NC2=C3C=CNC3=NC=C2)N
In outline:
as §1

Compound in test [13]: C[C@H](Nc1ncnc2nc[nH]c12)c1cc2cccc(Cl)c2c(=O)n1-c1ccccc1 [duvelisib]
In outline: as §1

Compound in test [14]: Cc1cc(Nc2cc(CN3CCOCC3)c3nc(C)c(Cc4ccc(Cl)cc4F)n3n2)n[nH]1 [gandotinib]
In outline: as §1

Compound in test [15]: Cc1cc(Nc2cc(N3CCN(C)CC3)nc(Sc3ccc(NC(=O)C4CC4)cc3)n2)n[nH]1 [tozasertib]
In outline: as §1

Compound in test [16]: Cc1ccc(-n2nc(C(C)(C)C)cc2NC(=O)Nc2ccc(OCCN3CCOCC3)c3ccccc23)cc1 [doramapimod]
In outline:
as §1

Compound in test [17]: Cc1ccc(NC(=O)c2ccc(CN3CC[C@H](N(C)C)C3)c(C(F)(F)F)c2)cc1Nc1nccc(-c2cncnc2)n1 [bafetinib]
In outline:
as §1

Compound in test [18]: Cc1cccc(CC(=O)N2CCc3c2ccc(-c2cn(C)c4ncnc(N)c24)c3F)n1
In outline:
as §1

Compound in test [19]: COc1cc(Nc2ncc3c(n2)-c2ccc(Cl)cc2C(c2c(F)cccc2OC)=NC3)ccc1C(=O)O [alisertib]
In outline: as §1

Compound in test [20]: COc1cc2ncnc(Nc3ccc(F)c(Cl)c3)c2cc1OCCCN1CCOCC1 [gefitinib]
Put shortly:
as §1

Chain of UniProt Q2VIQ3 (Q2VIQ3 whole entry, looked up): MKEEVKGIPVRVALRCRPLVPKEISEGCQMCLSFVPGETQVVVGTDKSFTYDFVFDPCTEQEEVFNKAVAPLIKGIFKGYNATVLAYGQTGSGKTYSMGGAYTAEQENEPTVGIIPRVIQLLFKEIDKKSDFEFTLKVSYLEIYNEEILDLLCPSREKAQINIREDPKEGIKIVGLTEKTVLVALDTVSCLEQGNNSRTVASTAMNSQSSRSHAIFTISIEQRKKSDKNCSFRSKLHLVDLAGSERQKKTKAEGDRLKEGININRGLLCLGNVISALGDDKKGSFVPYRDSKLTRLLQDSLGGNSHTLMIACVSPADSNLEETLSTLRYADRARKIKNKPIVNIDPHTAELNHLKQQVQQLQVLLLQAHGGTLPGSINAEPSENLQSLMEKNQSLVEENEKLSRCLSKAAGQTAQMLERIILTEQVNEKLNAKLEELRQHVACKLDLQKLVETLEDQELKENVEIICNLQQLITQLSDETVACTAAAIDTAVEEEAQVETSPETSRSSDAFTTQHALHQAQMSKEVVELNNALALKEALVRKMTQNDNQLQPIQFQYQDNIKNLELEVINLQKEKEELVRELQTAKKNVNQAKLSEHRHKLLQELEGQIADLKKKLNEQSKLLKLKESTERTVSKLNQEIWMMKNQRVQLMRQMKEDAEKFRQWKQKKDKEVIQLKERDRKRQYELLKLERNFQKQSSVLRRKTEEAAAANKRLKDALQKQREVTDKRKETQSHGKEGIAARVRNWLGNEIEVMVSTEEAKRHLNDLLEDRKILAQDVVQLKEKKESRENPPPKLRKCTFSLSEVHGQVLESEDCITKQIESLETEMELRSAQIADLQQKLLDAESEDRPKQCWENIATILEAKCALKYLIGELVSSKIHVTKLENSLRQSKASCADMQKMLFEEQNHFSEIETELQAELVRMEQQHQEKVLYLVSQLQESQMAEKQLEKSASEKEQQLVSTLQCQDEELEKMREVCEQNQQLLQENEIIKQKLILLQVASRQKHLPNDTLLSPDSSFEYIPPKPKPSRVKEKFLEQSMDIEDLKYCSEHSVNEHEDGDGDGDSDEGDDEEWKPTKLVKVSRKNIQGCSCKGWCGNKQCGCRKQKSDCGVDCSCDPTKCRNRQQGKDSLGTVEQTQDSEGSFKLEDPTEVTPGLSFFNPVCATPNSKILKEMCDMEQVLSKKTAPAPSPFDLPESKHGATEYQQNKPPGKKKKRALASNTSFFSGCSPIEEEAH
Chain of UniProt Q5SRI9 (Q5SRI9 whole entry, looked up): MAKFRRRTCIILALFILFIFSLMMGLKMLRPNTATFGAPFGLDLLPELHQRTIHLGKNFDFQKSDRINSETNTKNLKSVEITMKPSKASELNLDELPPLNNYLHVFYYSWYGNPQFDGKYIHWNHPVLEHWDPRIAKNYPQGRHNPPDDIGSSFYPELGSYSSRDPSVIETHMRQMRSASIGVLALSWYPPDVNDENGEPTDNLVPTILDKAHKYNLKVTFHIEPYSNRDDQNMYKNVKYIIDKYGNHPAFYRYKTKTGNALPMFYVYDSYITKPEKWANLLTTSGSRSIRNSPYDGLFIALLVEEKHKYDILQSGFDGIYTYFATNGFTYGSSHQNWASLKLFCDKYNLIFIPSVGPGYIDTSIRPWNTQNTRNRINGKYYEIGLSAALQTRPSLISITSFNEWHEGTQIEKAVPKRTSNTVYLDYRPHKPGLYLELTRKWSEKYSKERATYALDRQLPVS
Chain of UniProt Q9Y2E5 (Q9Y2E5 whole entry, looked up): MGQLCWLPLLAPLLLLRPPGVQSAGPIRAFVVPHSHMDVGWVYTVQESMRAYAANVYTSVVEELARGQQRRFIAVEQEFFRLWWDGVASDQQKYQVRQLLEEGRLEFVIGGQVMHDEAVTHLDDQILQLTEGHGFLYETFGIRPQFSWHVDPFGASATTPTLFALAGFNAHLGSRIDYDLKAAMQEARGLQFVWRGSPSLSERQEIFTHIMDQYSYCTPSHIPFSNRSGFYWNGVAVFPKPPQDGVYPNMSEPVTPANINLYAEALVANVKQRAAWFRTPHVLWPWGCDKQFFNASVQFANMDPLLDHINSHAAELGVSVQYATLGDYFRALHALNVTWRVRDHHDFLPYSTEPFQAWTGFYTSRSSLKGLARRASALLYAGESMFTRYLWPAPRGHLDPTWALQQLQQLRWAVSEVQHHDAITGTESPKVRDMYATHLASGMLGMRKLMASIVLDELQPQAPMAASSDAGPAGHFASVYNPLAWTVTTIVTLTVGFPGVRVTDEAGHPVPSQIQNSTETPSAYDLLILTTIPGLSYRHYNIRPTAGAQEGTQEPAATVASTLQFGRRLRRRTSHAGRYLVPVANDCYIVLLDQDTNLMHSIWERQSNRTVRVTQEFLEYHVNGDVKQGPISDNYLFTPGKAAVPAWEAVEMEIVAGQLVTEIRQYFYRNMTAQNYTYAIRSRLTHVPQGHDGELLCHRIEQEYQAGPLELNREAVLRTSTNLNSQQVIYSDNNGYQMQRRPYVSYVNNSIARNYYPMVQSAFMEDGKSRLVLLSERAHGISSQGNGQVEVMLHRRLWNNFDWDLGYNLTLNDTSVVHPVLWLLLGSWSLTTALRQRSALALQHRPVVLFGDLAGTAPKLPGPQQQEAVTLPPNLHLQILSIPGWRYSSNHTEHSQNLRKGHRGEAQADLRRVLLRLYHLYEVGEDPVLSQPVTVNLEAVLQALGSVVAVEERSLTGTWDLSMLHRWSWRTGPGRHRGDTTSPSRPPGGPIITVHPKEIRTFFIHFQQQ

With MANEA (UniProt Q5SRI9), the log2 fold change was -0.078 in test [1]; -0.08 in test [2]; -0.016 in test [3]; 0.062 in [4]; -0.09 in [5]; 0.028 in test [6]. Besides, the log2 fold change in test [7] was -0.07; in [8], 0.041; in test [9] it was -0.01; in [10], 0.008; in test [11], -0.023; in test [12], -0.464 (active). The log2 fold change in test [13] is 0.036; in test [14] it was 0.365 (active); in test [15], 0.035; in test [16] it was 0.034; in test [17] it was 0.007; in test [18], 0.278.
KIF4B (UniProt Q2VIQ3): the log2 fold change in test [1] was -0.01; in test [2], -0.207 (active); in test [3], 0.024; in [4], 0.008; in [5] it was -0.039; in test [6], 0.034. Moreover, the log2 fold change in test [7] was 0.146; in test [19], -0.018; in test [8] it was -0.006; in test [20], -0.018; in [9] it was 0.03; in test [10], -0.001. Besides, the log2 fold change in test [11] was -0.02; in test [12], 0.029; in test [13] it was -0.023; in test [14], -0.051; in [15] it was -0.033; in test [16], 0.015. Moreover, the log2 fold change is -0.04 in test [17] and 0.035 in test [18].
On to MAN2B2 (UniProt Q9Y2E5), for which the log2 fold change in test [1] was 0.199; in [2], 0.029; in test [3] it was -0.006; in [5] it was 0.059; in [6] it was -0.004; in test [7], 0.073. The log2 fold change was 0.032 in test [19]; 0.049 in test [8]; -0.017 in [20]; 0.01 in [9]; 0.021 in test [10]; 0 in test [11]. The log2 fold change in [12] was 0.595 (active); in test [13] it was -0.018; in [14], -0.38; in test [15], 0.003; in test [16], -0.028; in [17] it was -0.12. Further, the log2 fold change in [18] was -0.546 (active).
